Results filed as inconclusive are left out. Activity calls are given as the source filed them. Calls come from the whole dose curve; as a rule, active = well fitted curve in the direction sought with a large enough effect; inconclusive = small, poorly fitted or top-dose-only effect, or another doubt; inactive = no such curve, though single readings can be large; an effect the other way counts as inactive or inconclusive.

A short description of assay [1]: Quantitative High-Throughput drug screen in 47 multiple myeloma cell lines against the NCATS MIPE library collection: INA6_PLB cell viability assay (AID 1918965; note: nearly all actives have a fitted effect of over 55% in size; note: potency is the fitted concentration of half-maximal effect). Summed up: (§1)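 CellTiter-Glo luminescence (ATP) after 48 h compound exposure, 37C/5% CO2; 500 cells/well; MIPE 4.0 approved/investigational drugs pinned in; DMSO = 100%, media only = 0% viability.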
A short description of assay [2]: Quantitative High-Throughput drug screen in 47 multiple myeloma cell lines against the NCATS MIPE library collection: H1112_PLB cell viability assay (AID 1918967; note: nearly all actives have a fitted effect of over 30% in size; note: potency is the fitted concentration of half-maximal effect). Summed up: (§2)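 Myeloma cell lines, 500 cells per well, exposed to MIPE 4.0 library compounds for 48 h at 37C, 5% CO2. Viability from ATP by CellTiter-Glo luminescence; normalised to DMSO (100%) and media-only (0%) wells.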

Assay [3] is described as follows: Quantitative High-Throughput drug screen in 47 multiple myeloma cell lines against the NCATS MIPE library collection: Karpas25_ECACC cell viability assay (AID 1918968; note: potency is the fitted concentration of half-maximal effect; nearly all actives have a fitted effect of over 35% in size). In short, it runs like this: as §2
Assay [4] is described as follows: Quantitative High-Throughput drug screen in 47 multiple myeloma cell lines against the NCATS MIPE library collection: KMS27_JCRB cell viability assay (AID 1918970). Note: nearly all actives have a fitted effect of over 30% in size. Note: potency is the fitted concentration of half-maximal effect. To be noted: KMS27 myeloma cells, CellTiter-Glo ATP viability, 48 h; viability (% of DMSO): at 45.8 µM (top of the series). In short, it runs like this: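 CellTiter-Glo luminescence after 48 h drug exposure at 37 °C; 500 cells/well, 1536-well format, pin-tool compound addition; DMSO = 100%, media-only = 0% viability.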
In general terms: ATP-based viability assays read luminescence as a measure of living cells.

A short description of assay [5]: Quantitative High-Throughput drug screen in 47 multiple myeloma cell lines against the NCATS MIPE library collection: KMS12BM_JCRB cell viability assay (AID 1918971). Note: nearly all actives have a fitted effect of over 35% in size. Note: potency is the fitted concentration of half-maximal effect. Summed up:
(§3)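 Steps: seed 500 cells per well; pin-transfer MIPE 4.0 library; incubate 48 h at 37C, 5% CO2, humidified; add CellTiter-Glo, 5 min room temperature; read luminescence.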

Assay [6] in a line: Quantitative High-Throughput drug screen in 47 multiple myeloma cell lines against the NCATS MIPE library collection: KMS20_JCRB cell viability assay (AID 1918973). Note: nearly all actives have a fitted effect of over 45% in size. Note: potency is the fitted concentration of half-maximal effect. Summed up:
as §2

Assay [7] can be described thus: Quantitative High-Throughput drug screen in 47 multiple myeloma cell lines against the NCATS MIPE library collection: KMS21BM_JCRB cell viability assay (AID 1918974). Note: potency is the fitted concentration of half-maximal effect. The following applies: ATP luminescence, 48 h; viability: at 45.8 µM (top of the series). Summed up: as §2
Assay [8] can be described thus: Quantitative High-Throughput drug screen in 47 multiple myeloma cell lines against the NCATS MIPE library collection: MMM1_PLB cell viability assay (AID 1918976). Note: nearly all actives have a fitted effect of over 35% in size. Note: potency is the fitted concentration of half-maximal effect. Summed up:
(§4)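 500 cells/well; MIPE 4.0 drugs pin-transferred; 48 h, 37C, 5% CO2. CellTiter-Glo, 5 min RT, luminescence. Controls: DMSO 100%, media 0%.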

Assay [9] is described as follows: Quantitative High-Throughput drug screen in 47 multiple myeloma cell lines against the NCATS MIPE library collection: NCIH929_DSMZ cell viability assay (AID 1918978). Note: nearly all actives have a fitted effect of over 35% in size. Note: potency is the fitted concentration of half-maximal effect. In short, it runs like this: as §4
Assay [10] in a line: Quantitative High-Throughput drug screen in 47 multiple myeloma cell lines against the NCATS MIPE library collection: OCIMY1_PLB cell viability assay (AID 1918979). Note: nearly all actives have a fitted effect of over 35% in size. Summed up:
as §4

Assay [11] in a line: Quantitative High-Throughput drug screen in 47 multiple myeloma cell lines against the NCATS MIPE library collection: JIM3_ECACC cell viability assay (AID 1918963; note: nearly all actives have a fitted effect of over 35% in size; note: potency is the fitted concentration of half-maximal effect). In short, it runs like this: as §3
Assay [12] is described as follows: Quantitative High-Throughput drug screen in 47 multiple myeloma cell lines against the NCATS MIPE library collection: KMS12PE_JCRB cell viability assay (AID 1918972). Note: nearly all actives have a fitted effect of over 30% in size. Note: potency is the fitted concentration of half-maximal effect. Summed up:
as §1

Assay [13] in a line: Quantitative High-Throughput drug screen in 47 multiple myeloma cell lines against the NCATS MIPE library collection: KHM11_PLB cell viability assay (AID 1918962). Note: nearly all actives have a fitted effect of over 35% in size. Note: potency is the fitted concentration of half-maximal effect. Summed up:
as §3

Assay [14] can be described thus: Quantitative High-Throughput drug screen in 47 multiple myeloma cell lines against the NCATS MIPE library collection: KMS26_JCRB cell viability assay (AID 1918975). Note: nearly all actives have a fitted effect of over 45% in size. Note: potency is the fitted concentration of half-maximal effect. Summed up: as §3
Assay [15] can be described thus: Quantitative High-Throughput drug screen in 47 multiple myeloma cell lines against the NCATS MIPE library collection: MOLP8_DSMZ cell viability assay (AID 1918977). Note: nearly all actives have a fitted effect of over 45% in size. Note: potency is the fitted concentration of half-maximal effect. Summed up: as §4
The nature of assay [16]: Quantitative High-Throughput drug screen in 47 multiple myeloma cell lines against the NCATS MIPE library collection: JIM1_ECACC cell viability assay (AID 1918964; note: potency is the fitted concentration of half-maximal effect). Summed up:
as §2

Assay [17] can be described thus: Quantitative High-Throughput drug screen in 47 multiple myeloma cell lines against the NCATS MIPE library collection: JJN3_DSMZ cell viability assay (AID 1918966; note: nearly all actives have a fitted effect of over 50% in size; note: potency is the fitted concentration of half-maximal effect). Summed up:
as §2

The nature of assay [18]: Quantitative High-Throughput drug screen in 47 multiple myeloma cell lines against the NCATS MIPE library collection: KMM1_JCRB cell viability assay (AID 1918960). Note: potency is the fitted concentration of half-maximal effect; nearly all actives have a fitted effect of over 30% in size. In short, it runs like this: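 500 cells/well; MIPE 4.0 library pinned in; 48 h, 37 °C, 5% CO2; CellTiter-Glo ATP luminescence. Controls: DMSO = 100% viability, medium only = 0%.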
Assay [19] can be described thus: Quantitative High-Throughput drug screen in 47 multiple myeloma cell lines against the NCATS MIPE library collection: Karpas417_ECACC cell viability assay (AID 1918961). Note: potency is the fitted concentration of half-maximal effect. To be noted: Karpas417 myeloma viability, CellTiter-Glo ATP luminescence, 48 h; viability (% of DMSO): at 45.8 µM (top of the series). Summed up:
as §1

`O=C(O)c1ccc(Nc2ncc3c(n2)-c2ccc(Cl)cc2C(c2c(F)cccc2F)=NC3)cc1`: the Potency in [1] is 1.87 µM (active); in assay [2], 16.6 µM (active); in assay [3], 14.8 µM (active); in assay [5], 0.296 µM (active); in [6], 14.8 µM (active); in assay [7], 0.743 µM (active). Also, the Potency in [9] is 4.18 µM (active). Moreover, the Potency result in assay [4], in assay [8] and in [10] was “inactive” in each case.
Consider `Cc1cc(-c2nnc3n2CCCCC3)c(C)n1-c1ccccc1`, for which the Potency entry in assay [11], in [1], in assay [2] and in [9] was “inactive” in each case. Further, the Potency in assay [12] was 20.9 µM (active); in assay [8] it was 14.8 µM (active).
For `COc1cc(C(C)C)c(Oc2cnc(NC(CO)CO)nc2N)cc1I`, the Potency result in assay [13], in assay [11], in [1], in assay [2], in assay [5] and in assay [15] was “inactive” in each case. Moreover, the Potency entry in assay [9] is “inactive”. The values for the Potency in assay [3], in assay [7] and in assay [14] were 18.7 µM (active), 0.662 µM (active) and 2.64 µM (active), respectively.
On to `COc1cc(N2CCC(C(N)=O)CC2)ccc1Nc1nc(N)c(Cl)c(Nc2ccccc2S(=O)(=O)C(C)C)n1`, for which the Potency in assay [11] was 0.166 µM (active); in [16], 0.0469 µM (active); in [1], 7.43 µM (active); in assay [17] it was 0.105 µM (active); in assay [3], 0.235 µM (active); in assay [4], 0.264 µM (active). Also, the Potency is 2.64 µM (active) in assay [5]; 0.001 µM (active) in assay [6]; 1.87 µM (active) in assay [14]; 0.209 µM (active) in [8]; 0.0935 µM (active) in assay [9].
In the case of `CCCCCCCN(CC)CCCC(O)c1ccc(NS(C)(=O)=O)cc1` (stereo not drawn), the values for the Potency in assay [18], in assay [4] and in assay [12] were 20.9 µM (active), 20.9 µM (active) and 16.6 µM (active), respectively. In assay [5], the Potency entry is “inactive”.
On to `COc1ccc(C=Cc2cc(OC)c(OC)c(OC)c2)cc1NC(=O)[C@H](N)CO`, for which the Potency in assay [19] is 0.59 µM (active); in [1], 0.001 µM (active); in assay [17] it was 0.0235 µM (active); in assay [3], 0.001 µM (active); in [5], 0.0166 µM (active); in [12], 0.0118 µM (active). Moreover, the Potency in assay [14] was 0.0332 µM (active); in [8], 0.0187 µM (active); in assay [15] it was 0.0662 µM (active); in assay [9], 0.0059 µM (active).
Turning to `O=C(O)CCCCC(CCSCc1ccccc1)SCc1ccccc1` (stereo not drawn), the Potency result in assay [13], in assay [11], in assay [5], in [14], in [15] and in assay [9] was “inactive” throughout. In addition, in [10], the Potency result is “inactive”. Also, the Potency is 13.2 µM (active) in assay [4] and 16.6 µM (active) in assay [12].
With `N#CC(=C(N)Sc1ccc(N)cc1)c1ccccc1C(F)(F)F`, the Potency was 0.418 µM (active) in assay [13]; 5.9 µM (active) in assay [11]; 8.33 µM (active) in assay [1]; 3.32 µM (active) in assay [2]; 13.2 µM (active) in assay [3]; 7.43 µM (active) in [5]. For the same compound, the figures for the Potency in assay [6] and in [9] were 0.469 µM (active) and 1.05 µM (active), respectively. Further, the Potency result in assay [4], in assay [12] and in [8] was “inactive” each time.
As for `COc1ccc2cc([S+]([O-])Cc3ncc(C)c(OC)c3C)nc2c1`, the Potency result in assay [16], in assay [17], in assay [2], in assay [5], in assay [6] and in assay [9] was “inactive” in each case. In addition, in assay [3], the Potency was 16.6 µM (active).

Source of the values: PubChem BioAssay (NCATS).
